Screens from PubChem BioAssay.
ZTA DNA inh: ZTA (EBV) inhibition in EBNA-1 counter-screen | inhibition, % at 11 µM | ZTA-DNA binding, fluorescence polarization | 320,000 tested, 0.15% active | P03206; in the data active means inhibition above about 33%
EBNA-1 inh: blocks EBNA-1 binding to DNA; EBNA-1 DNA binding, fluorescence polarization; inhibition, % at 14.8 µM; 300,000 tested, 0.34% active; in the data active means inhibition above about 28%
LYPLA1 inh: counter-screen for PME1 inhibitors: inhibitors of human LYPLA1; recombinant LYPLA1, FP-Rh probe fluorescence polarization; 320,000 tested, 0.16% active; inhibition, % at 5.9 µM; AID 2174; O75608;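 active means inhibition above the mean of all tested compounds plus 3 SD, set per campaign, cut at about 14% in these data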;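 further: inhibitors block serine hydrolase probe labeling of LYPLA1 so polarization falls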
Target sequence (O75608 whole entry, looked up): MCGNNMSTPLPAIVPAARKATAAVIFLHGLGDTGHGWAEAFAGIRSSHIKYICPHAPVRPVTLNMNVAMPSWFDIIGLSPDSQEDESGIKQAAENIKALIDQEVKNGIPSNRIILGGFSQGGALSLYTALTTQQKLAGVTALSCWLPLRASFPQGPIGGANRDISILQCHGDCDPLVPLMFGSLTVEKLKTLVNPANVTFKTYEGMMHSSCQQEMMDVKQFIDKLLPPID
LANA-H2B inh: blocks KSHV LANA binding to histone H2A/H2B; cell-free LANA-H2A/H2B peptide, fluorescence polarization; AID 2629; 320,000 tested, 0.6% active; inhibition, % (concentration not given with the values); Q9QR71; in the data active means inhibition mostly above about 10%, no sharp cut-off; inactive means mostly below about 6.7%
LYPLA2 inh: LYPLA2 (human) inhibition in PME1 counter-screen; recombinant LYPLA2, FP-Rh probe fluorescence polarization; inhibition, % at 5.9 µM; AID 2177; 320,000 tested, 0.38% active; O95372;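 active means inhibition above the screen-wide mean plus 3 SD, limit set per campaign, cut at about 26% in these data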
Of the large screens only hits and unclear results are named; the others gave an inactive call; ! = not active in a repeat. The list is not random: actives were taken first. Their share in the collection is about 1.4%.

CCOC(=O)[C@H]1[C@H]2COc3ccc(Br)cc3[C@@H]2N2C(=O)c3ccc(Cl)cc3NC(=O)[C@@]12C	none
O=c1[nH]c(=S)[nH]c2c1C(c1ccc(Br)cc1)c1c([nH]c(=S)[nH]c1=O)O2	ZTA DNA inh 67, EBNA-1 inh 31
O=C1c2ccccc2C(=O)c2c(Nc3ccc(CCO)cc3)ccc(O)c21	LYPLA2 inh 27.1
COC(=O)c1ccc(CSc2nc3ccccc3s2)o1	none
O=C(CN1C(=O)NC(Cc2c[nH]c3ccccc23)C1=O)Nc1cccc(S(=O)(=O)N2CCOCC2)c1 (stereo unspecified)	LANA-H2B inh 25
O=[N+]([O-])c1cccc(-c2ccc(C(=S)N3CCOCC3)o2)c1	none
CCOC(=O)N1CCN(C(=O)/C=C/c2ccc([N+](=O)[O-])cc2)CC1	none
CCOC(=O)C1CCN(C(=O)COC(=O)c2cc([N+](=O)[O-])ccc2N2CCOCC2)CC1	none
Cc1ccc(C2CC(c3cccs3)=NN2C(=O)c2ccco2)o1 (stereo unspecified)	LANA-H2B inh 20
COc1cc(C(=O)Nc2ccc(NC(=O)C(C)C)nc2)cc(OC)c1OC	LANA-H2B inh 15
Cc1ccccc1/C=C1\Oc2ccccc2C1=O	LANA-H2B inh 57 (no result: ZTA DNA inh, EBNA-1 inh, LYPLA1 inh, LYPLA2 inh)
Cc1ccc(-c2nnc(SCC(=O)N/N=C/c3ccc(C(=O)O)cc3)n2C2CCCCC2)cc1	LANA-H2B inh 12
N/C(=N/OS(=O)(=O)c1ccc([N+](=O)[O-])cc1)c1ccncc1	LANA-H2B inh 37.3
N#Cc1cc2c([nH]c1=O)CCCC2	LANA-H2B inh 9.1
O=C(CSc1nnnn1C1CC2C=CC1C2)Nc1ccc(C(=O)O)cc1 (stereo unspecified)	none (no result: LANA-H2B inh)
CCOc1c(C)cnc2c1c(=O)n(Cc1ccc(Cl)cc1)c(=O)n2C	LANA-H2B inh 17
O=C(CSc1nc2ccccc2c(=O)n1-c1ccccc1)c1c[nH]c2ccccc12	EBNA-1 inh 37
COc1ccc(CC(=O)Nc2ccc(F)c(F)c2F)cc1S(=O)(=O)N1CCOCC1	LANA-H2B inh 140 (no result: EBNA-1 inh)
CC(C)OP(=O)(OC(C)C)C1(NS(=O)(=O)c2ccc(Cl)cc2)C=C(Cl)C(=O)C(Cl)=C1	none
COc1ccc(NC(=O)COC(=O)CCC(=O)c2cccs2)cc1OC	LANA-H2B inh 23 (no result: EBNA-1 inh)
CCOC(=O)Cc1csc(NC(=O)COc2c(C)cccc2C)n1	none
O=C(CN(C(=O)CNC(=O)c1ccco1)c1ccc(F)cc1)NC1CCCCC1	none
O=C1CC(N2CCN(S(=O)(=O)c3ccccc3F)CC2)C(=O)N1c1ccccc1Cl (stereo unspecified)	none (no result: EBNA-1 inh)
CC(=O)Nc1ccc(N(C(=O)c2ccco2)C(C(=O)NC2CCCCC2)c2ccccc2)cc1 (stereo unspecified)	LANA-H2B inh 10.0
CN(Cc1c(C(=O)N2CCCCCCC2)nc2ccc(Cl)cn12)C1CCOC1 (stereo unspecified)	LANA-H2B inh 19 (no result: ZTA DNA inh, EBNA-1 inh, LYPLA1 inh, LYPLA2 inh)
Cc1ccc(CNS(=O)(=O)NCc2ccc(Cl)cc2)cc1	none
CC1(C)Cc2c(cnn2-c2ccc(F)cc2)C(NC(=O)Cn2cncn2)C1 (stereo unspecified)	LANA-H2B inh 51
COc1ccc(NC(=O)c2cc3c([nH]c4ccccc43)c(C)n2)cc1	none
CC1CCCN(C(=O)/C(=C/c2ccco2)NC(=O)c2ccccc2)C1 (stereo unspecified)	none
CCN(CC)CCNC(=O)C(=O)Nc1cc2c3c(c1)CCC(=O)N3CCC2	LANA-H2B inh 0.9
COc1cccc(OC)c1C(=O)Nc1ccncc1	none
CCCCC1=CC2=CC(=O)C(C)(OC(=O)c3ccc(Cl)nc3)C(=O)C2=CO1 (stereo unspecified)	LYPLA1 inh 19.8
Cc1cc(C)c(C)c(S(=O)(=O)N2CCN(C(=O)CNC(=O)c3ccco3)CC2)c1C	none (no result: EBNA-1 inh)
CC(C)(C)C1CCC(C(=O)Nc2ccc(N3CCOCC3)cc2N2CCOCC2)CC1 (stereo unspecified)	none (no result: EBNA-1 inh)
O=C(Nc1ccc(CN2CCOCC2)cc1)c1ccc(-c2cccc([N+](=O)[O-])c2)o1	LANA-H2B inh 26
COc1ccc(N2CCN(C(=O)c3ccc(CNS(=O)(=O)c4ccc(C)cc4)cc3)CC2)cc1	none
Cc1cccc(Cn2c(N(C)CCO)nc3c2c(=O)[nH]c(=O)n3C)c1	LANA-H2B inh 14
CCOC(=O)c1ccc(-n2nc(C)cc2C)cc1	none
COc1ccc(NC2CCCN(C(=O)c3ccccc3C(F)(F)F)C2)cc1 (stereo unspecified)	none
Cc1nc(SCc2nc3ccc([N+](=O)[O-])cc3[nH]2)c2oc3ccccc3c2n1	none (no result: ZTA DNA inh, EBNA-1 inh, LYPLA1 inh, LYPLA2 inh)
CCCOc1ccc(/C=N/NC(=O)CSc2ccccn2)cc1OC	LANA-H2B inh 12.2
C=CCC[C@H](Cc1ccc(F)cc1)C(=O)O[C@H](CNC(=O)[C@@H](CC=C)CC(=O)N(CCO)Cc1ccccc1)c1ccccc1	LANA-H2B inh 71 (no result: ZTA DNA inh, EBNA-1 inh, LYPLA1 inh, LYPLA2 inh)
COc1cccc(NC(=O)c2cccc(Cl)c2)c1	none
FC(F)(F)c1ccc(Oc2ccc3cc(Br)ccc3c2)nc1	none
CCOc1cc(/C=C(/NC(C)=O)C(=O)O)cc(Cl)c1OCc1cccc(Br)c1	none
